# Rows were chosen to be rich in hits. Some 12% of all compounds tested hit in one or more screens of this group.
# BAZ2B block: inhibitors of human BAZ2B bromodomain | Q9UIF8 | AlphaScreen BAZ2B-H3K14Ac peptide displacement | Potency, µM (top dose mostly 114 µM), for the others: at the top dose activity change, negative = inhibition, actives largely listed as inhibitors | 4.4% of 360,000 active | AID 504333; note: % is set by controls: 0 for no effect and ±100 for the full control effect; nearly all actives have a fitted effect of over 60% in size
# Target sequence (Q9UIF8 whole entry, looked up): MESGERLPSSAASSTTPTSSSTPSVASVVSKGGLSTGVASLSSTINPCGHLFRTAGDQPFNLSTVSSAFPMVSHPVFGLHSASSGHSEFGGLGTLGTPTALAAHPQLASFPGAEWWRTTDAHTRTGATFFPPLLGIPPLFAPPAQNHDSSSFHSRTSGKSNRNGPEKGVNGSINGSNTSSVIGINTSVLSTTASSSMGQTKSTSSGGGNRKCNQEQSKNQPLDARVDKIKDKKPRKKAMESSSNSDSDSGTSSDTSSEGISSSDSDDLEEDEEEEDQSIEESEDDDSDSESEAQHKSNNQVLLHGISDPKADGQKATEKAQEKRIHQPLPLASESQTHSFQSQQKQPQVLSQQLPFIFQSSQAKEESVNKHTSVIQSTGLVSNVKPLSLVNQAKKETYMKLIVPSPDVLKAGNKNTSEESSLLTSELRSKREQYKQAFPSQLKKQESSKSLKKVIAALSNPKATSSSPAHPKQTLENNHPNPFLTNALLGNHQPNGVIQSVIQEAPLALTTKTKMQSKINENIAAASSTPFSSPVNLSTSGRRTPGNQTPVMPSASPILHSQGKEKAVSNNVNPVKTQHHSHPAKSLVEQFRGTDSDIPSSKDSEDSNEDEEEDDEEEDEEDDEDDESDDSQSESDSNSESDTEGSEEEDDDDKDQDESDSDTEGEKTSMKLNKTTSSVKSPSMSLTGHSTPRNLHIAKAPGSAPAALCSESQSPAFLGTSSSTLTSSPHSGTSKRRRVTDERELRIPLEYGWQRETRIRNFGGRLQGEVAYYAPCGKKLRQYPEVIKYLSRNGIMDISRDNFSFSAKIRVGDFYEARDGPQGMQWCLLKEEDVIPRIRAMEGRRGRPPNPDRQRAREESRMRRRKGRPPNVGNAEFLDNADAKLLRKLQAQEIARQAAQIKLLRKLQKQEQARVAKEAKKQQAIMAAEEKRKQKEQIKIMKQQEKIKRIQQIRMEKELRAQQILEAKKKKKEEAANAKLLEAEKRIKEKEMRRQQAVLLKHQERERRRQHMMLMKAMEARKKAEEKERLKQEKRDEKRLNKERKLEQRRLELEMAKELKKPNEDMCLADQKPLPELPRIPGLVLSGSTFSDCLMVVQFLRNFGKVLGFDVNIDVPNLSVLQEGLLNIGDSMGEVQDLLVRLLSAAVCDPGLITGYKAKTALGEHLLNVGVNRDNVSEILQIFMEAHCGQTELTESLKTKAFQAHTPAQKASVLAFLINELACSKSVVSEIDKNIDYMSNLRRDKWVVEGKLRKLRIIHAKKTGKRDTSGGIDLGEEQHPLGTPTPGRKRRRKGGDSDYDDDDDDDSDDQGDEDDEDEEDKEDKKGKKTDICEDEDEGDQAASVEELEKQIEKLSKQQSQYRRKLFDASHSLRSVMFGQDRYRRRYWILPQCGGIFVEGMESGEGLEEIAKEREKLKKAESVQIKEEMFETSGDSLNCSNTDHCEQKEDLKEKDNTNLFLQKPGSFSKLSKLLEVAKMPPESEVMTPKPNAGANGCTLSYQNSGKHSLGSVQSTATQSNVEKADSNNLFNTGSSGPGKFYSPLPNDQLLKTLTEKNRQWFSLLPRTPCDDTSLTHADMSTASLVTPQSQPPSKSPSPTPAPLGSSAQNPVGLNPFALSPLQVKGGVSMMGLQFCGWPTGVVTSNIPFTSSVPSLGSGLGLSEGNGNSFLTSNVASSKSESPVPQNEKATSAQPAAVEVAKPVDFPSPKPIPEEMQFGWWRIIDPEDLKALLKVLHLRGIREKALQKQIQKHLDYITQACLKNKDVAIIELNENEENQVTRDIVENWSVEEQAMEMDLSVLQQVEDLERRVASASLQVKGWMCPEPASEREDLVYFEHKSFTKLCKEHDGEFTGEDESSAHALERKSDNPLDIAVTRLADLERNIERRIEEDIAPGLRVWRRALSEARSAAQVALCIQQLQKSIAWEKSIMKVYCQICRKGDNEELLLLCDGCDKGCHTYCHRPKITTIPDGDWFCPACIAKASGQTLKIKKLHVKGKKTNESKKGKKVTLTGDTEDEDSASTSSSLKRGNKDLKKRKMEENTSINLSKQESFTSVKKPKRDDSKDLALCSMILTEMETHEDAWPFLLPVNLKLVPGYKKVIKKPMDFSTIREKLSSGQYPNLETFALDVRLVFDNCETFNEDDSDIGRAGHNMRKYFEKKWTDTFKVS
#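 AlphaScreen displacement of biotin-H3(5-23)K14Ac peptide (50 nM final) from BAZ2B (50 nM final) in PBS pH 7.4, 0.01% Tween-20; complex preformed 30 min RT, then compounds (top 110 uM) 30 min RT, beads 20 min dark.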
# L3MBTL1 block: blocks human L3MBTL1 | AID 485360 | Potency, µM (top dose mostly 57.1 µM), for inactives: at the top dose activity, negative = inhibition, most hits filed as inhibitors | AlphaScreen L3MBTL1–H3K9me1 peptide binding | 0.66% of 230,000 active; note: % is set by controls: 0 for no effect and ±100 for the full control effect; nearly all actives have a fitted effect of over 60% in size
#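 Displacement of a biotinylated histone H3(1-15) peptide monomethylated at Lys9 (75 nM) from L3MBTL1 (50 nM) was measured by AlphaScreen after a 30 min room-temperature compound incubation; cefsulodin titration served as intraplate control.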
# G9a inh: blocks human histone lysine methyltransferase G9a | Q96KQ7 | G9a H3K9 monomethylation, AlphaScreen, 2 h | Potency, µM (titrated, usually from 102 µM), inactives show top-dose activity, negative = inhibition, actives largely listed as inhibitors | 8.8% of 350,000 active; note: % is set by controls: 0 for no effect and ±100 for the full control effect; nearly all actives have a fitted effect of over 75% in size
#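 AlphaScreen read-out: biotin-H3K9 peptide (500 nM) methylation by 20 nM enzyme with 20 uM SAM, 2 h at room temperature after 15 min compound preincubation; anti-monomethyl H3K9 antibody plus donor/acceptor beads, 10 min dark.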
# JMJD2A Tudor: JMJD2A Tudor domain (human) inhibition | AID 504339 | O75164 | Potency, µM (highest dose often 114 µM), without a hit: at the top dose activity change, negative = inhibition, hits mostly inhibitors | AlphaScreen JMJD2A-Tudor / H3K4me3 peptide binding | 4.4% of 390,000 active; note: % is set by controls: 0 for no effect and ±100 for the full control effect; nearly all actives have a fitted effect of over 50% in size
# Sfp PPTase inh: Sfp phosphopantetheinyl transferase inhibition; Q9F4F7; Biochemical Sfp PPTase activity, qHTS; Potency, µM, for the others: largest response in the series, negative = inhibition, usual class: inhibitors; 3.5% of 310,000 active; AID 1490;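 note: the enzyme is Sfp with the accession as filed and its product quenches rhodamine fluorescence; 0% = enzyme reaction without inhibitor and -100% = no enzyme wells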
#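 Sfp 15 nM + cpd, 15 min RT; start w/ rhodamine-CoA 5 uM, BHQ-2-YbbR 12.5 uM (final); 50 mM Hepes pH 7.6, 10 mM MgCl2, 0.01% NP-40, 0.01% BSA; read 525/598 nm at 0 and 30 min.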
# HP1b binding inh: inhibitors of HP1-beta chromodomain binding to methylated histone tails; AlphaScreen HP1-beta / biotin-H3K9me3 peptide binding; Potency, µM (doses to about 114 µM), without a hit: at the highest dose activity change, negative = inhibition, usual class: inhibitors; 0.56% of 390,000 active; AID 540317; note: nearly all actives have a fitted effect of over 70% in size
#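 AlphaScreen: HP1-beta (50 nM) preformed 30 min with biotin-H3(1-18)K9me3 peptide (50 nM) in PBS pH 7.4, 0.01% Tween-20. Compound added for 30 min at RT, then streptavidin donor/nickel chelate acceptor beads (10 ug/mL) for 30 min.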
# An asterisk follows results filed as active; ? = inconclusive; · = no result given; ! = a repeat was not active; [ ] = another dose, or the depositor's remark. Calls come from the whole dose curve; as a rule, active = well fitted curve in the direction sought with a large enough effect; inconclusive = small, poorly fitted or top-dose-only effect, or another doubt; inactive = no such curve, though single readings can be large; an effect the other way counts as inactive or inconclusive. Potency is the fitted concentration of half-maximal effect.
SMILES,BAZ2B block,L3MBTL1 block,G9a inh,JMJD2A Tudor,Sfp PPTase inh,HP1b binding inh
CCC(=O)Oc1ccc2oc(=O)cc(C)c2c1,6.5%,3.2%,-9.7%[59 µM],5.5%,2.0%,41.9%
Cc1ccc(N2C(=O)CS(=O)(=O)C23C(=O)Nc2ccccc23)cc1C (stereo unspecified),7.7%[57.1 µM],·,15.8µM*,-10.7%,·,21.3%
C=CC#CC1(O)CC(C)[N+](C)(C)CC1C (stereo unspecified),-8.1%,3.8%,28.2µM*,22.4µM*,39.8µM*,?
Nc1c(C(=O)N2CCOCC2)sc(=S)n1-c1ccccc1,-9.5%,-7.4%,2.24µM*,?,-86.7%,-42.7%
Cc1ccc(C(=O)Nc2sc(C)c(-c3ccccc3)c2C(N)=O)cc1[N+](=O)[O-],3.9%,-1.7%,39.8µM*,?,44.7µM*,-43.6%
CCCN(CC(=O)Nc1ccc(F)c(F)c1F)C(=O)C1=COCCO1,-10.0%,1.0%,56.2µM*,2.6%,·,38.4%
CC1=C(C(=O)OCc2ccccc2)C(c2ccc([N+](=O)[O-])cc2)NC(=O)N1CCCCCC(=O)O (stereo unspecified),-5.6%,5.0%,?,-12.2%,44.7µM*!,29.8%
COc1ccc(/C=C2\SC(=N)N(c3ccc(F)cc3)C2=O)cc1OC,-23.3%,·,-22.2%[59 µM],-6.5%,6.6%,33.1%
CS(=O)(=O)N1CCN(c2ccccc2NC(=S)NC(=O)c2cccs2)CC1,?,-8.1%,17.0%,-10.5%[11.4 µM],17.9%,15.7%
NC(CS)C(=O)O (stereo unspecified),·,·,15.8µM*,·,17.8µM*,·
CCOc1ccccc1Nc1nc(-c2sc(NC(=O)c3cccc(Cl)c3)nc2C)cs1,?,-4.2%,39.8µM*,?,-19.7%,?
CCOc1ccc(CCNC(=O)C2CCN(Cc3nc(-c4ccccc4C)oc3C)CC2)cc1OCC,-22.2%,·,-34.2%[59 µM],-25.9%,·,4.9%
Cc1cccc(NC(=O)NNC(=O)c2ccc(C)c([N+](=O)[O-])c2)c1,0.9%,1.3%,·,-3.9%,4.3%,41.7%
COc1cc(OC)c(NC(=O)c2noc3c2CSc2ccccc2-3)cc1Cl,17.8%,·,1.58µM*,2.0%,·,60.8%
CC(=O)Nc1ccc(S(=O)(=O)N2CCc3nc(COc4ccccc4)c4c(c3C2)CO[C@@H](C)C4)cc1,·,·,·,·,22.7%,·
S=C(NCCc1ccccc1)Nc1c(Cl)cccc1Cl,-6.6%,2.5%,?,1.4%,31.6µM*,56.4%
CCCCOc1ccc(/C=C(\C(=O)O)c2ccc(S(=O)(=O)N3CCCC3)s2)cc1,·,2.5%,·,-11.4%,·,32.9%
CCOC(=O)/C(=N\Nc1cc(C(F)(F)F)ccc1Cl)N(CC)CC,?,·,3.55µM*,-30.1%,13.5%,7.0%
COc1cccc2cc(-c3nc(-c4ccccc4)c(C)s3)c(=O)oc12,·,·,·,2.3%[57.1 µM],·,28.2%[57 µM]
O=C(O)CC1S/C(=N/N=C/c2ccccn2)NC1=O (stereo unspecified),44.7µM*,-11.4%,-4.2%,79.4µM*,16.1%,58.7%
Cc1nc2c(ccc3nc(NC(=O)c4ccc5c(c4)OCCO5)sc32)s1,-36.9%,-4.6%,28.2µM*,?,?,30.5%
COc1ccc(C(=O)c2sc3nc(-c4ccc(OC)cc4)ccc3c2N)cc1,15.0%,26.4%,-1.4%[59 µM],7.7%,-27.7%,63.4%
CC1CCCN(S(=O)(=O)c2ccc(NC(=O)c3nc(SC(C)C)ncc3Cl)cc2)C1 (stereo unspecified),?,·,-37.3%[59 µM],-25.8%,·,6.4%
Cc1ccc(S(=O)(=O)N/N=C2/CC(=O)CC(C)(C)C2)cc1[N+](=O)[O-],-9.8%,·,?,-14.4%,-13.7%,47.5%
CCN(CC)C(=O)Cn1cc(C(=O)C(=O)N2CCN(c3ccc(OC)cc3)CC2)c2ccccc21,-33.6%,·,50.1µM*,-19.2%,11.4%,7.5%
SMILES,BAZ2B block,L3MBTL1 block,G9a inh,JMJD2A Tudor,Sfp PPTase inh,HP1b binding inh
C=C(C)CN(CC)C(=O)CN1C(=O)NC(C)(c2ccc3ccccc3c2)C1=O (stereo unspecified),0.9%,·,15.4%,-2.8%,13.8%,37.3%
Cc1ccc(S(=O)(=O)Nc2ccc(-c3cn4ccc(C)cc4n3)cc2)cc1,-10.2%,-3.9%,44.7µM*,?,-1.1%,2.2%
CC(C)(C)Nc1oc(-c2ccccc2)nc1-c1cccc2ccccc12,·,·,·,·,1.5%,·
Cc1cc2c(s1)c1cnn(Cc3cccc(C(F)(F)F)c3F)c(=O)c1n2C,·,·,·,-28.1%,·,·
CNC(C)C#Cc1ccc2sc3cccc(OC)c3c(=O)c2c1 (stereo unspecified),-6.7%,2.8%,70.8µM*,-22.3%,-3.2%,26.6%
Cc1ccccc1CN1CCN(Cc2ccccc2C(F)(F)F)CC1,28.2µM*,·,2.82µM*,2.82µM*,?,-32.2%
O=S(=O)(Nc1ncccn1)c1ccc(NC(=S)N2CCN(Cc3ccc(F)cc3Cl)CC2)cc1,-17.6%,·,-2.2%,-18.8%,15.4%,27.6%
Cc1ccc(C)c(NC(=O)CN(C)C(=O)c2cc(C3CC3)nn2-c2ccccc2)c1,·,-1.6%,·,-7.2%,·,30.0%
Nc1ccccc1C(=O)NC1CCCNC1=O (stereo unspecified),·,·,·,-6.4%,·,33.7%
CC(C)(C)OC(=O)N1CCC(Cc2cc(-c3ccccc3)no2)(C(=O)O)CC1,-27.9%,3.4%,-6.0%,-8.4%,13.1%,26.9%
CNS(=O)(=O)c1ccc2nc(NC(=O)c3ccc(N4C(=O)CCC4=O)cc3)sc2c1,-13.1%,·,3.55µM*,?,14.1µM*,13.2%
O=C1[C@H]2[C@H]3[C@H](O)[C@H](O)C/C(=N/OC[C@@H](O)COCc4ccco4)[C@H]3CC[C@@H]2C(=O)N1Cc1ccccc1,·,·,·,·,7.9%,·
CCCNC(=O)[C@H]1O[C@@H]1C(=O)N[C@H](C(=O)N1CCC[C@H]1C(=O)OC)[C@@H](C)CC,·,·,40.9%[59 µM],·,21.3%,·
O=C(CN1CCN(c2ccc(O)cc2)CC1)Nc1cc([N+](=O)[O-])ccc1Cl,?,-3.8%,5.62µM*,?,?,-20.5%
O=C(Nc1nnc(SCC(=O)N2CCOCC2)s1)C1CC(=O)N(c2ccc(F)cc2)C1 (stereo unspecified),-12.7%,·,19.3%[12.7 µM],-5.2%,?,41.7%
Cc1[nH]nc2c1C(c1ccsc1)C(C#N)=C(N)O2 (stereo unspecified),-3.9%,·,-21.4%[59 µM],-14.7%,6.7%,17.5%
O=C(c1ccc2ncsc2c1)N1CCN(c2cccc(C(F)(F)F)c2)CC1,-1.4%,-6.8%,?,-17.7%,·,20.8%
O=S(=O)(NC1CCCCCCC1)c1ccccc1,-0.8%,6.9%,58.0%,4.1%,0.8%,48.8%
C=CCN1C(=O)c2ccc(C(=O)OCC(=O)Nc3ccc(S(N)(=O)=O)cc3)cc2C1=O,7.8%,-3.3%,50.1µM*,-24.6%,·,-16.0%
O=C1c2ccccc2C(=O)N1CC#CCN1CCN(C2CCCCC2)CC1,?,3.0%,20µM*,?,5.0%,14.5%
CCc1nn(CC(=O)NCCCN(CC(C)C)CC(C)C)c(=O)c2cc3sc(C)cc3n12,32.5%,·,28.0%[59 µM],1.5%,·,65.6%
CC1=C(C(=O)OCc2ccccc2)C(c2ccc([N+](=O)[O-])cc2)NC(=O)N1CCCC(=O)O (stereo unspecified),-7.2%,1.3%,44.7µM*,-12.9%,-13.4%,42.6%
